Measurements taken from PubChem BioAssay (Tox21).
Records with an inconclusive call do not appear. Where a structure was tested more than once in an assay, its records may differ in their call. Activity calls are given as the source filed them. The call rests on the fitted dose curve.

Tests used:
[1] = target: Acetylcholinesterase (Homo sapiens) (UniProt P22303); assay: Acetylcholinesterase (AChE) small molecule antagonists: colormetric cell-based qHTS assay (AID 1347395); further: nearly all actives have a fitted effect of over 30% in size; further: potency means the concentration at half of the fitted maximal effect
Sequence of Acetylcholinesterase (Homo sapiens) (P22303 whole entry, looked up): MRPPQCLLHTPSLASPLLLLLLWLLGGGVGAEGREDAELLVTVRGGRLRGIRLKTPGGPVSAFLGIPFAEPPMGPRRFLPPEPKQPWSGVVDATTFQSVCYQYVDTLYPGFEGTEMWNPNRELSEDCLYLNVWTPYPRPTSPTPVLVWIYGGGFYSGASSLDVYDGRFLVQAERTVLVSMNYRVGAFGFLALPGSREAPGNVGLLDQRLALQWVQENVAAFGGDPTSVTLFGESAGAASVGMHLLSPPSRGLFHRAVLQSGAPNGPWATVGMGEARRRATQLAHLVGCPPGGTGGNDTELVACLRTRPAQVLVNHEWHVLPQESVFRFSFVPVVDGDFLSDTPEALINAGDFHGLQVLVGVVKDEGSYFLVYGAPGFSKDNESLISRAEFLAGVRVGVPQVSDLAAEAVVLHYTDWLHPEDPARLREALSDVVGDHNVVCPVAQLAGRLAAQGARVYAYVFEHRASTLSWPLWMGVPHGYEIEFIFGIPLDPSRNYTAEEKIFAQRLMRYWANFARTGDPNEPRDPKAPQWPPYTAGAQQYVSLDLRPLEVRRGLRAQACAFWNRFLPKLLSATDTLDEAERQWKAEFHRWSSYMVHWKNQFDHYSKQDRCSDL
Outline: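 SH-SY5Y cells, plated overnight at 37 C, were exposed to compounds for 30 min at 37 C and 5% CO2. Acetylthiocholine plus DTNB was then added, and thiocholine from endogenous AChE was quantified colorimetrically after 90 min at 37 C.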

[2] = target: Acetylcholinesterase (Homo sapiens) (UniProt P22303); assay: Acetylcholinesterase (AChE) small molecule antagonists: enzyme-based qHTS assay (AID 1347397); settings: Potency: AChE enzyme activity inhibition; outcome: AChE enzyme activity inhibition; further: nearly all actives have a fitted effect of over 55% in size
Outline: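 Colorimetric DTNB readout of acetylthiocholine hydrolysis, 10 min at room temperature, after 30 min room-temperature exposure of 50 mU/mL recombinant human enzyme to compound; DMSO vehicle control.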

[3] = target: Acetylcholinesterase (Homo sapiens) (UniProt P22303); assay: Acetylcholinesterase (AChE) small molecule antagonists: fluorescence cell-based qHTS assay (AID 1347398); settings: Potency: AChE activity; outcome: AChE activity; further: nearly all actives have a fitted effect of over 50% in size
Outline: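 Cellular AChE activity read as thiocholine from acetylthiocholine hydrolysis, detected by Thiolite Green fluorescence at 490/520 nm after 40 min at room temperature. Compounds were pre-incubated 30 min at 37 C on adherent SH-SY5Y cells.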

[4] = target: Acetylcholinesterase (Homo sapiens) (UniProt P22303); assay: Acetylcholinesterase (AChE) small molecule antagonists: enzyme-based qHTS assay with human liver microsomes (AID 1347399); settings: Potency: qHTS inhibition; outcome: qHTS inhibition; further: nearly all actives have a fitted effect of over 60% in size
Outline: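 Recombinant human AChE (50 mU/mL in the enzyme mix) and human liver microsomes (0.25 mg/mL final) were preincubated with compound and NADPH (0.25 mg/mL final) for 30 min at 37 C. Acetylthiocholine/DTNB was then added; thiocholine was read colorimetrically after 10 min at room temperature.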
On the % scale 0 is the no-effect control and ±100 the full control effect.

CC(=O)CC/C=C(\C)CC/C=C(\C)CC/C=C(\C)CCC=C(C)C
inactive: Potency [1] | Potency [2] | Potency [3] | Potency [4]

CC(C)(C)CC(C)(C)c1ccc(O)c(-n2nc3ccccc3n2)c1
inactive: Potency [1] | Potency [2] | Potency [3] | Potency [4]

O=C(O)CNc1ccccc1
inactive: Potency [1] | Potency [2] | Potency [3] | Potency [4]

Cc1cc(C(C)(C)C)c(O)c(C)c1Cn1c(=O)n(Cc2c(C)cc(C(C)(C)C)c(O)c2C)c(=O)n(Cc2c(C)cc(C(C)(C)C)c(O)c2C)c1=O
inactive: Potency [1] | Potency [2] | Potency [3] | Potency [4]

CCCCCCCCO
inactive: Potency [1] | Potency [2] | Potency [3] | Potency [4]

COC(c1ccccc1)(c1ccccc1)[C@H](Oc1nc(C)cc(C)n1)C(=O)O
inactive: Potency [1] | Potency [2] | Potency [3] | Potency [4]

CC(=O)c1ccccc1[N+](=O)[O-]
inactive: Potency [1] | Potency [2] | Potency [3] | Potency [4]

[O-][N+](=Nc1ccccc1)c1ccccc1
inactive: Potency [1] | Potency [2] | Potency [3] | Potency [4]

COC(=O)c1c(C)cc(O)c(C)c1O
inactive: Potency [1] | Potency [2] | Potency [3] | Potency [4]

CC(C)OC(=O)COc1ccc(Cl)cc1Cl
inactive: Potency [1] | Potency [2] | Potency [3] | Potency [4]

Oc1ccc(Cl)cc1Sc1cc(Cl)ccc1O
inactive: Potency [1] | Potency [2] | Potency [3] | Potency [4]

CCCCCCC(CCCCCCCCCCC(=O)OCC(COC(C)=O)OC(C)=O)OC(C)=O (stereo not given)
inactive: Potency [1] | Potency [2] | Potency [3] | Potency [4]

NC(=O)CCCCC1CCSS1 (stereo not given)
inactive: Potency [1] | Potency [2] | Potency [3] | Potency [4]

CC(=O)CC/C=C(\C)CCC=C(C)C
inactive: Potency [1] | Potency [2] | Potency [3] | Potency [4]

CCCCCCCCn1sc(Cl)c(Cl)c1=O
inactive: Potency [1] | Potency [2] | Potency [3] | Potency [4]

Cc1ccccc1C(=O)N1CC/C(=N\OS(=O)(=O)O)c2ccc(Cl)cc21
inactive: Potency [1] | Potency [2] | Potency [3] | Potency [4]

Cc1c(OCC(F)(F)F)ccnc1CS(=O)c1nc2ccccc2[nH]1 (stereo not given)
inactive: Potency [1] | Potency [2] | Potency [3] | Potency [4]

OCCNCCO
inactive: Potency [1] | Potency [2] | Potency [3] | Potency [4]

O=C1CCCCCCCCCCCCCCO1
inactive: Potency [1] | Potency [2] | Potency [3] | Potency [4]

Oc1c(I)cc(Cl)c2cccnc12
inactive: Potency [1] | Potency [2] | Potency [3] | Potency [4]

COCC(=O)O
inactive: Potency [1] | Potency [2] | Potency [3] | Potency [4]

CNc1ccc([N+](=O)[O-])cc1
inactive: Potency [1] | Potency [2] | Potency [3] | Potency [4]

O=C1CC2CC1C1CCCC21 (stereo not given)
inactive: Potency [1] | Potency [2] | Potency [4]

Cc1cc(N)no1
inactive: Potency [1] | Potency [2] | Potency [4]

C=CC(=O)CC
inactive: Potency [1] | Potency [2] | Potency [4]

CC1(C)O[C@H]2CC(=O)OC[C@]23[C@H]2CC[C@@]4(C)[C@H](c5ccoc5)OC(=O)[C@H]5O[C@]54[C@]2(C)C(=O)C[C@@H]13
inactive: Potency [1] | Potency [2] | Potency [4]

OCC(CO)(CBr)CBr
inactive: Potency [1] | Potency [2] | Potency [4]

COc1cccc2sc(N)nc12
inactive: Potency [1] | Potency [2] | Potency [4]

CCCCOC(=O)CCC(C)=O
inactive: Potency [1] | Potency [2] | Potency [4]

CC1=C(O)C(=O)OC1C (stereo not given)
inactive: Potency [1] | Potency [2] | Potency [4]

CC(=O)OC/C=C/c1ccccc1
inactive: Potency [1] | Potency [2] | Potency [4]

O=C1CCCCC1C1CCCCC1 (stereo not given)
inactive: Potency [1] | Potency [2] | Potency [4]

O=C(c1ccc(O)cc1)c1ccc(O)c(O)c1O
inactive: Potency [1] | Potency [2] | Potency [4]

CC(N)C12CC3CC(CC(C3)C1)C2 (stereo not given)
inactive: Potency [1] | Potency [2] | Potency [4]

OCCOCCOCCO
inactive: Potency [1] | Potency [2] | Potency [4]

CC(C)=CCCC(C)CC(=O)O (stereo not given)
inactive: Potency [1] | Potency [2] | Potency [4]

CC(=O)OC/C=C(C)/C=C/C=C(C)/C=C/C1=C(C)CCCC1(C)C
inactive: Potency [1] | Potency [2] | Potency [4]

Cc1ncc(COP(=O)(O)O)c(C=O)c1O
inactive: Potency [1] | Potency [2] | Potency [4]

O=C(OCCOCCOCCOC(=O)c1ccccc1)c1ccccc1
inactive: Potency [1] | Potency [2] | Potency [4]

OC[C@H](Cc1cccc(O)c1)[C@H](CO)Cc1cccc(O)c1
inactive: Potency [1] | Potency [2] | Potency [4]

CCCCOCCOCCOCCOCCO
inactive: Potency [1] | Potency [2] | Potency [4]

O=S(=O)(O)c1ccc2ccccc2c1
inactive: Potency [1] | Potency [2] | Potency [4]

Nc1ccc(S(=O)(=O)O)cc1
inactive: Potency [1] | Potency [2] | Potency [4]

O=C(c1ccccc1)C(O)c1ccccc1 (stereo not given)
inactive: Potency [1] | Potency [2] | Potency [4]

O=S(=O)(O)c1ccc(Cl)cc1
inactive: Potency [1] | Potency [2] | Potency [4]

Nc1nc(=S)c2[nH]cnc2[nH]1
21.9 µM (active) and inactive: Potency [1]
inactive: Potency [2] | Potency [4]

O=C(Oc1ccccc1C(=O)O)c1ccccc1O
inactive: Potency [1] | Potency [2] | Potency [4]

C[C@]12CCC(=O)C=C1CC[C@@H]1[C@@H]2[C@@H](O)C[C@@]2(C)[C@H]1CC[C@]2(O)C(=O)COC(=O)CCC(=O)O
inactive: Potency [1] | Potency [2] | Potency [4]

CC(C)(C)CC(C)(C)c1ccc(Nc2ccc(C(C)(C)CC(C)(C)C)cc2)cc1
inactive: activity, negative = inhibition [1] -3.03% [at 10.5 µM] | activity change, negative = inhibition [2] -6.81% [at 10.5 µM] | activity change, negative = inhibition [4] 0.323% [at 10.5 µM]

NCCNCCN
inactive: Potency [1] | Potency [2] | Potency [4]

CCCCOC(=O)CC(CC(=O)OCCCC)(OC(C)=O)C(=O)OCCCC
inactive: Potency [1] | Potency [2] | Potency [4]

CC(C)(C)c1ccc(O)c(O)c1
inactive: Potency [1] | Potency [2] | Potency [4]

O=C(O)c1ccc(-n2nc(-c3ccccc3O)nc2-c2ccccc2O)cc1
inactive: Potency [1] | Potency [2] | Potency [4]

O=C(O)CCS
inactive: Potency [1] | Potency [2] | Potency [4]

CC(C)(Oc1ccc(C2CC2(Cl)Cl)cc1)C(=O)O (stereo not given)
inactive: Potency [1] | Potency [2] | Potency [4]

CN(C)CCCN(C)CCCN(C)C
inactive: Potency [1] | Potency [2] | Potency [4]

O=C(OCCCCCCOC(=O)c1ccccc1)c1ccccc1
inactive: Potency [1] | Potency [2] | Potency [4]

CN(C)c1ccc(C(=N)c2ccc(N(C)C)cc2)cc1
7.01 µM (active) and inactive: Potency [1]
inactive: Potency [2] | Potency [4]

Cc1ccc(S(=O)(=O)O)c(C)c1
inactive: Potency [1] | Potency [2] | Potency [4]

CC(C)[N+](C)(CCOC(=O)C1c2ccccc2Oc2ccccc21)C(C)C
inactive: Potency [1] | Potency [2] | Potency [4]

OCc1ccc(Cl)cc1Cl
inactive: Potency [1] | Potency [2] | Potency [4]

O=[N+]([O-])c1ccccc1Nc1ccccc1
inactive: Potency [1] | Potency [2] | Potency [4]

CC(NN)c1ccccc1 (stereo not given)
inactive: activity, negative = inhibition [1] 1.5% [at 23.6 µM] | activity change, negative = inhibition [2] 0.277% [at 23.6 µM] | activity change, negative = inhibition [4] 1.27% [at 23.6 µM]

CC(=O)NCCO
inactive: Potency [1] | Potency [2] | Potency [4]

CCCCCCCCC1CO1 (stereo not given)
inactive: Potency [1] | Potency [2] | Potency [4]

CCCCCCCCCCOC(C)=O
inactive: Potency [1] | Potency [2] | Potency [4]
